Among the data in PubChem BioAssay (EPA / NIEHS) are outcome and AC50 values, retold here.

Molecules are shown by their SMILES. “And” between values parts separate entries of the source, which are not always exact repeats. Equal values may be shown once. The source made the active and inactive calls. How the source made its calls: active means hit-call score of the fitted dose curve at least 0.9, where 1 is the maximum; inactive means score below 0.9.

A short description of test [1]: ATG_CRE_CIS: Attagene CIS-FACTORIAL HepG2 Assay for human cAMP Responsive Element (CRE) binding protein 3 (AID 2282926). Conditions: HepG2 CRE cis-reporter, Attagene multiplexed mRNA; actives raise or lower the signal. The gist of the method: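 Endogenous transcription factor activity read via CRE-regulated reporter transcripts in transfected HepG2 cells. After 24 h exposure, RNA was reverse-transcribed, amplified, fluorescently labelled and sized by capillary electrophoresis; gain or loss fitted against DMSO.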

Test [2] addresses CCAAT/enhancer-binding protein beta (Homo sapiens) (UniProt P17676). Put plainly: ATG_C_EBP_CIS: Attagene CIS-FACTORIAL HepG2 Assay for human CCAAT/Enhancer Binding Protein (C/EBP) beta (AID 2282927). The conditions noted are these: HepG2 Attagene cis-factorial transcription factor reporter; actives raise or lower the signal. The method in brief: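 Transiently transfected HepG2 (MRTU library, endogenous TF-driven promoters); 24 h dosing; total RNA → oligo(dT) RT → PCR → 6-FAM primer extension → HpaI digest → CE; fit bidirectionally vs DMSO.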

The nature of test [3]: ATG_CMV_CIS: Attagene CIS-FACTORIAL HepG2 Assay for human CMV (Internal Marker) (AID 2282928).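 Further: endpoint acts as a background internal control marker rather than a target.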 The conditions noted are these: HepG2 CMV promoter reporter, transcription factor profiling; actives raise or lower the signal. The gist of the method:
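Bidirectional fits against DMSO are applied to reporter mRNA, read by RT-PCR with capillary electrophoresis, from HepG2 cells exposed 24 h. The endpoint serves as an internal CMV background marker within the cis-factorial reporter panel.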

Test [4] is described as follows: ATG_DR4_LXR_CIS: Attagene CIS-FACTORIAL HepG2 Assay for human Liver X Receptor (LXR), DR4 submotif (AID 2282929). The conditions noted are these: HepG2 Attagene DR4 cis-reporter, mRNA transcription; AC50: actives raise or lower the signal unless noted; outcome: actives raise or lower the signal unless noted. The gist of the method:
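Measures endogenous transcription factor activity via a DR4-driven reporter transcript in human HepG2 cells. Compounds incubated 24 h; mRNA quantified by RT-PCR and capillary electrophoresis, analysed as gain or loss of signal versus DMSO.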

For test [5], the target named is Aryl hydrocarbon receptor (Homo sapiens) (UniProt P35869). Nature of the test: ATG_Ahr_CIS: Attagene CIS-FACTORIAL HepG2 Assay for human Aryl Hydrocarbon Receptor (Ahr) (AID 2282930). Conditions: HepG2 AhR cis-factorial reporter transcription; actives raise or lower the signal. The gist of the method:
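Read-out: reporter mRNA quantified by RT-PCR with fluorescent primer extension and capillary electrophoresis. Human HepG2 liver cells carried transfected cis-promoter reporter units and were exposed to chemical for 24 h; gain or loss fitted relative to DMSO.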

Test [6] in a line: ATG_AP_1_CIS: Attagene CIS-FACTORIAL HepG2 Assay for human Activator Protein 1 (AP-1) (AID 2282931). The conditions noted are these: HepG2 Attagene cis-factorial AP-1 reporter mRNA; actives raise or lower the signal. The gist of the method: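 Bidirectional concentration-response fitting against DMSO controls. Underlying signal: reporter mRNA from cis-promoter constructs in transiently transfected HepG2, measured after 24 h by RT-PCR and capillary electrophoresis.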

Test [7] in a line: ATG_AP_2_CIS: Attagene CIS-FACTORIAL HepG2 Assay for human Activator Protein 2 (AP-2) (AID 2282932). Conditions: HepG2 AP-2 cis-reporter, Attagene transcription factor profiling; AC50: actives raise or lower the signal unless noted; outcome: actives raise or lower the signal unless noted. The method in brief:
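Liver-derived HepG2 line, cis-reporter system measuring endogenous factors; 24 h dosing; reporter mRNA detected by fluorescent RT-PCR and capillary electrophoresis.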

Test [8] is described as follows: ATG_BRE_CIS: Attagene CIS-FACTORIAL HepG2 Assay for human Bone Morphogenetic Protein (BMP) Response Element (BRE) (AID 2282933). The conditions noted are these: HepG2 BMP response element reporter, Attagene transcription factor profiling; actives raise or lower the signal. The method in brief:
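HepG2 cells transiently transfected with CIS reporter units (endogenous TF activity, BMP response element), dosed 24 h. Reporter mRNA quantified by RT-PCR, fluorescent labelling and capillary electrophoresis; bidirectional fit vs DMSO baseline.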

Test [9] has as its target Retinoic acid receptor alpha (Homo sapiens) (UniProt P10276). Put plainly: ATG_DR5_RAR_CIS: Attagene CIS-FACTORIAL HepG2 Assay for human Retinoic Acid Receptor Alpha (RARE), DR5 submotif (AID 2282934).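 On AC50: reporter responds to endogenous RAR alpha beta and gamma in HepG2 not RARA alone.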 The conditions noted are these: HepG2 Attagene cis-factorial RARE DR5 reporter, mRNA; actives raise or lower the signal. The method in brief: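 Read-out: DR5-driven reporter transcript measured by RT-PCR, 6-FAM primer extension, HpaI digest and capillary electrophoresis. Human HepG2 liver cells carry transiently transfected cis-element reporter constructs; dosing lasts 24 h. Gain or loss of signal fitted against DMSO baseline.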

For test [10], the target named is Transcription factor E2F1 (Homo sapiens) (UniProt Q01094). Nature of the test: ATG_E2F_CIS: Attagene CIS-FACTORIAL HepG2 Assay for human E2F Transcription Factor 1 (AID 2282935). Conditions: HepG2 Attagene cis-reporter, E2F reporter RNA transcripts; actives raise or lower the signal. The gist of the method:
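Liver-derived HepG2 cells expressing transfected promoter-driven reporter units received test chemical for 24 hours. Signal gains or losses were fitted bidirectionally against DMSO.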

Chain of CCAAT/enhancer-binding protein beta (Homo sapiens) (P17676 whole entry, looked up): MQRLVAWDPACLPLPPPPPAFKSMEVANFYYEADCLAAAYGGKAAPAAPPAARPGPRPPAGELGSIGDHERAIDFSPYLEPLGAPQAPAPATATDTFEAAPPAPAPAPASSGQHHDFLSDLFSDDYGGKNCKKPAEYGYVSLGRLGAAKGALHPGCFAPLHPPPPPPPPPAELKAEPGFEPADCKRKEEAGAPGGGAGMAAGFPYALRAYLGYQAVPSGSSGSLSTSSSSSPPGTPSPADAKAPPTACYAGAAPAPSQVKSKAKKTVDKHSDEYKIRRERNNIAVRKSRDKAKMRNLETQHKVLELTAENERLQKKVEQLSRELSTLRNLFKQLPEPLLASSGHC
Chain of Transcription factor E2F1 (Homo sapiens) (Q01094 whole entry, looked up): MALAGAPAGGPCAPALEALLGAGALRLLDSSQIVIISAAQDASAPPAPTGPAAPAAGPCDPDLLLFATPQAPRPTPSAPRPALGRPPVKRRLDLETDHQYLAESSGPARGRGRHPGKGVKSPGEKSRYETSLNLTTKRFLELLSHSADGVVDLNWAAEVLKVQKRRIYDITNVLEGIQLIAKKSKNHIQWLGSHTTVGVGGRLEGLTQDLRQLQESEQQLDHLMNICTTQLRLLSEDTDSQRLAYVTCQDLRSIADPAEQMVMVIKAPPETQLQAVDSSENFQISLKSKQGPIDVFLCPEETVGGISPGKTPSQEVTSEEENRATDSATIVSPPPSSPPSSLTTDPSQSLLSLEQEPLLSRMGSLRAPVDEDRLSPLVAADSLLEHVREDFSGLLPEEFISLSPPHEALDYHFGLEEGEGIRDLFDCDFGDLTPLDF
Chain of Retinoic acid receptor alpha (Homo sapiens) (P10276 whole entry, looked up): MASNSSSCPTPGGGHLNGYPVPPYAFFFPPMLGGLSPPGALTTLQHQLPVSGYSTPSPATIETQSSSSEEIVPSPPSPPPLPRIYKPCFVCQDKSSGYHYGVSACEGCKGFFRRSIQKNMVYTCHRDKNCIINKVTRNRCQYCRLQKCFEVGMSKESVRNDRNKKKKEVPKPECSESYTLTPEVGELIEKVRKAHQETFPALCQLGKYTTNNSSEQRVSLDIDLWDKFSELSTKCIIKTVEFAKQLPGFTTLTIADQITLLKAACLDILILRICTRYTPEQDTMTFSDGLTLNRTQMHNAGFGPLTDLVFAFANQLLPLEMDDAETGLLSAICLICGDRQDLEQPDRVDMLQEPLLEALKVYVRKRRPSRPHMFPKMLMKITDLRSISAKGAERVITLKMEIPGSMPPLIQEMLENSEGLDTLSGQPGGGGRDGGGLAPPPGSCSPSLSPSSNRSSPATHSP
Chain of Aryl hydrocarbon receptor (Homo sapiens) (P35869 whole entry, looked up): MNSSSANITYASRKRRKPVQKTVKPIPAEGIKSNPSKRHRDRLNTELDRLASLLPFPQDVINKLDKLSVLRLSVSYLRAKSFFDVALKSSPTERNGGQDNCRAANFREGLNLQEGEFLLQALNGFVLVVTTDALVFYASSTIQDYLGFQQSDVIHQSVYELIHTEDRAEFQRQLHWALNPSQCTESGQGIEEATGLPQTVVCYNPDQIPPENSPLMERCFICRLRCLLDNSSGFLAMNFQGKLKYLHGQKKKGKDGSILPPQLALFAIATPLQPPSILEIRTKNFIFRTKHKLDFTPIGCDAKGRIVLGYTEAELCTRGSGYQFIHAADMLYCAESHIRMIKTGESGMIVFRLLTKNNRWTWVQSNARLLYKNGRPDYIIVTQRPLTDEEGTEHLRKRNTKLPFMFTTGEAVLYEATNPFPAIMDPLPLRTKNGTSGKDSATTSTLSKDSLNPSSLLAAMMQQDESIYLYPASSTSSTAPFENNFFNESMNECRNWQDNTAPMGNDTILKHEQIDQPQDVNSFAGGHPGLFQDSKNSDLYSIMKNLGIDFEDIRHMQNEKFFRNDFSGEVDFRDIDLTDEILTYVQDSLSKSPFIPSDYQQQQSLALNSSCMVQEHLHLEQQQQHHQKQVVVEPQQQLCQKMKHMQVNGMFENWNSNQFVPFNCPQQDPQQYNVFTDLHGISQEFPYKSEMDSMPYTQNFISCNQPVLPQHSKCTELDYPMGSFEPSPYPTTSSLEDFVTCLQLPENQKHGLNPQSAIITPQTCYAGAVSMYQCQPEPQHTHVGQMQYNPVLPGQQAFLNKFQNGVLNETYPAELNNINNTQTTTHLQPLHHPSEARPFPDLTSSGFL

Turning to `Oc1cccc2c(O)cccc12`, the compound was classed as inactive in [1], in test [2], in test [4], in test [6], in test [7] and in [8]. The call in test [9] and in test [10] was inactive. Also, the AC50 in [3] is 64.5 µM (active); in [5], 0.578 µM (active).

As to `CCCCCCCCCCCC(=O)NCCCN(C)C`, the figures for the half-maximal activity concentration (AC50) in test [1] and in test [8] were 20.3 µM (active) and 17.6 µM (active), respectively. In addition, the result in test [2], in test [3], in test [4], in [5], in test [6] and in test [7] was inactive. Besides, the compound was classed as inactive in test [9] and in test [10].

On to `CCC(=O)C=Cc1ccc(OC)cc1`, for which the call in [1], in [2], in [3], in test [5], in [6] and in test [7] was inactive. Also, the outcome in test [8], in test [9] and in test [10] was inactive. Also, the AC50 in [4] is 68.2 µM (active).

As for `COc1cc([N+](=O)[O-])ccc1N`, the compound was called inactive in [1], in [2], in test [3], in [4], in test [5] and in test [6]. Also, the result in test [7], in [8], in [9] and in [10] was inactive.

With `CCCCCCc1ccc(N)cc1`, the result in test [1], in test [2], in test [3], in test [4], in test [6] and in [7] was inactive. The compound was called inactive in test [8], in test [9] and in test [10]. The AC50 in [5] was 45.5 µM (active).

`CCCCCCCCCCCC`: the result in test [1], in test [2], in test [3], in test [4], in [5] and in test [6] was inactive. Also, the compound was called inactive in [7], in [8], in test [9] and in test [10].

Regarding `COC1=CC(=O)C[C@@H](C)[C@]12Oc1c(Cl)c(OC)cc(OC)c1C2=O`, the AC50 in test [1] is 130 µM (active); in test [3], 138 µM (active). For the same compound, the result in test [2], in [4], in test [5], in test [6], in [7] and in test [8] was inactive. The result in [9] and in test [10] was inactive.

As to `COc1ccccc1NC(=O)c1cc2ccccc2cc1O`, the AC50 in test [1] was 31.6 µM (active); in test [3] it was 100 µM (active); in [4] it was 41.9 µM (active); in test [5] it was 0.0553 µM (active); in test [8], 26.1 µM (active). The result in [2], in test [6], in [7], in test [9] and in test [10] was inactive.

Regarding `CC1=CC(=O)c2ccccc2C1=O`, the outcome in [1], in test [2], in test [3], in [4], in test [6] and in test [7] was inactive. Moreover, the compound was classed as inactive in test [8], in [9] and in [10]. Also, the concentration at half-maximal activity (AC50) in test [5] was 1.4 µM (active).

With `Cc1cc(Cc2cc(C)cc(C(C)(C)C)c2O)c(O)c(C(C)(C)C)c1`, the AC50 was 23.7 µM (active) in test [1]; 31.8 µM (active) in test [2]; 7.15 µM (active) in test [3]; 100 µM (active) in [4]; 55.6 µM (active) in [5]; 24.9 µM (active) in test [6]. Besides, the AC50 in test [9] is 11.4 µM (active); in test [10] it was 170 µM (active). For the same compound, the call in test [7] and in test [8] was inactive.

`O=C1OC(=O)C(F)(F)C1(F)F`: the outcome in test [1], in test [2], in [3], in test [4], in test [5] and in test [6] was inactive. Besides, the result in test [7], in test [8], in test [9] and in test [10] was inactive.

`OCC1CCC(CO)CC1` (stereo not given): the call in test [1], in [2], in test [3], in [4], in test [5] and in test [6] was inactive. Moreover, the compound was called inactive in test [7], in test [8], in test [9] and in test [10].

`CCCCCCCC(OC)OC`: the compound was called inactive in test [1], in [2], in test [3], in test [4], in test [5] and in [6]. In addition, the call in [7], in test [8], in test [9] and in [10] was inactive.

In the case of `CCCCCCCCCCCC[N+](C)(C)CCCCCCCCCCCC`, the call in test [1], in [4], in test [5], in test [6], in test [8] and in [9] was inactive. Further, in test [10], the compound was classed as inactive. Moreover, the values for the AC50 in test [2], in test [3] and in test [7] were 16.4 µM (active), 182 µM (active) and 168 µM (active), respectively.

For `COc1cccc(O)c1`, the result in test [1], in test [2], in [3], in test [4], in [5] and in [6] was inactive. Moreover, the compound was called inactive in test [7], in [8], in test [9] and in test [10].

Take `NCc1cccc(CN)c1`: the compound was called inactive in test [1], in test [2], in test [3], in test [4], in test [5] and in [6]. Moreover, the outcome in [7], in [8], in test [9] and in test [10] was inactive.

For the compound `O=S(=O)(O)C(F)(F)C(F)(F)C(F)(F)C(F)(F)C(F)(F)C(F)(F)C(F)(F)C(F)(F)C(F)(F)C(F)(F)F`, the call in [1], in [2], in [3], in [7], in test [8] and in test [9] was inactive. For the same compound, in test [10], the call was inactive. The AC50 is 8.16 µM (active) and 10.2 µM (active) in test [4]; 50.1 µM (active) and 45.9 µM (active) in test [5]; 22.4 µM (active) and 16.6 µM (active) in test [6].

Turning to `O=C1OC(=O)c2cc(-c3ccc4c(c3)C(=O)OC4=O)ccc21`, the compound was classed as inactive in test [1], in [2], in test [3], in test [4], in test [5] and in test [6]. For the same compound, the call in [7], in [8], in [9] and in test [10] was inactive.

Consider `C=Cc1ccc(O)c(OC)c1`, for which the compound was classed as inactive in test [1], in [2], in test [3], in [4], in [5] and in [6]. The compound was classed as inactive in test [7], in test [8], in test [9] and in [10].

As for `O=S(=O)(c1ccc(OCc2ccccc2)cc1)c1ccccc1O`, the AC50 in test [1] is 14.9 µM (active); in [2] it was 23.1 µM (active); in test [3], 51.6 µM (active); in test [4] it was 33.4 µM (active); in test [5], 46.8 µM (active); in [9] it was 31.7 µM (active). In addition, the result in test [6], in test [7], in test [8] and in [10] was inactive.

Turning to `Cc1cc(C(=C2C=CC(=Nc3ccc(S(=O)(=O)O)cc3)C=C2)c2ccc(Nc3ccc(S(=O)(=O)O)cc3)cc2)cc(S(=O)(=O)O)c1N`, the result in test [1], in [2], in test [3], in test [4], in [5] and in test [6] was inactive. Further, the result in test [7], in [8], in [9] and in test [10] was inactive.

As to `CCCCCCC(C)(C)C(=O)O`, the call in [1], in [2], in test [3], in [4], in [5] and in test [7] was inactive. Moreover, the compound was called inactive in [8], in test [9] and in [10]. The AC50 in [6] is 137 µM (active).

For `NNC(=O)CCCCC(=O)NN`, the outcome in [1], in test [2], in [3], in [4], in [5] and in test [6] was inactive. Also, the call in test [7], in test [8], in [9] and in [10] was inactive.

Consider `O=P(O)(O)CCC(F)(F)C(F)(F)C(F)(F)C(F)(F)C(F)(F)C(F)(F)F`, for which the outcome in test [1], in test [2], in test [3], in test [4], in [5] and in [6] was inactive. Further, the outcome in test [7], in test [8], in test [9] and in test [10] was inactive.
